In PubChem BioAssay (NCI) one finds growth data, which are given here for 9 molecules.

The panel holds about 83,000 compounds, 20% with a hit somewhere; the sample as a whole holds those more often.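 Single-concentration screen, 48 h exposure, 96-well plates. Endpoint: percent growth. Below 10 = active.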 Unmarked numbers belong to inactive results. Calls of active or inactive are those of the source.

Test systems include HOP-62 NSCLC; NCI-H460 lung; 786-0 renal; DU-145 prostate; MALME-3M melanoma; RXF 393 renal; SF-295 CNS; SK-MEL-2 melanoma; UO-31 renal; A498 renal; HL-60(TB) leukemia; OVCAR-5 ovarian; OVCAR-4 ovarian; T-47D breast; HCC-2998 colon; RPMI-8226 leukemia; A549/ATCC NSCLC; UACC-257 melanoma; M14 melanoma; SNB-19 CNS.
Experiment in all cases: NCI-60 one-dose screen, 48 h (100 = growth as untreated, 0 = no growth, -100 = all killed)
Holding throughout (details): 10 µM unless noted

Regarding `C[CH2][Pb]([CH2]C)([CH2]C)[O]C(=O)COc1ccccc1`, the growth in the assay with HOP-62 NSCLC is -9.05% (active); in the assay with NCI-H460 lung, 4.05% (active); in the assay on 786-0 renal, -22% (active); in the assay on DU-145 prostate it was -6.43% (active); in the assay with MALME-3M melanoma, 21.8%; in the assay on RXF 393 renal, 7.08% (active). Besides, the growth with SF-295 CNS is -62.3% (active); in the assay on SK-MEL-2 melanoma it was -0.355% (active); in the assay on UO-31 renal it was -6.3% (active); with A498 renal, -2.32% (active); in the assay on HL-60(TB) leukemia, -48.1% (active); with OVCAR-5 ovarian it was -5.58% (active). Moreover, the values for the growth with OVCAR-4 ovarian, in the assay with T-47D breast and in the assay on HCC-2998 colon were 14.8%, 17.2% and -52% (active), respectively.

Consider `C[CH2][Pb]([CH2]C)([CH2]C)[O]C(=O)c1ccc(N)cc1`, for which the growth in the assay on HOP-62 NSCLC was 89.3%; in the assay with NCI-H460 lung it was 69.5%; in the assay on 786-0 renal it was 80.2%; with DU-145 prostate, 68%; in the assay on MALME-3M melanoma it was 40.3%; with RXF 393 renal, 34.2%. Moreover, the growth is 91.2% in the assay with SF-295 CNS; 39.3% with SK-MEL-2 melanoma; 52.1% in the assay on UO-31 renal; 60.3% in the assay on A498 renal; 56.1% in the assay with HL-60(TB) leukemia; 59.1% in the assay with RPMI-8226 leukemia. Further, the growth in the assay on OVCAR-5 ovarian was 85.1%; with OVCAR-4 ovarian, 57%; in the assay with T-47D breast it was 47.6%; in the assay with HCC-2998 colon, 67.5%.

Consider `O=C(CCF)c1ccc(O)cc1`, for which the growth with A549/ATCC NSCLC was 101%; with 786-0 renal, 103%; with DU-145 prostate, 105%; in the assay with MALME-3M melanoma, 108%; with RXF 393 renal, 109%; with SF-295 CNS, 100%. In addition, the growth in the assay with UACC-257 melanoma is 98.2%; in the assay on M14 melanoma, 106%; in the assay with SNB-19 CNS it was 96.2%; in the assay with SK-MEL-2 melanoma, 105%; with UO-31 renal, 87%; with HL-60(TB) leukemia it was 99.2%. In addition, the growth in the assay with RPMI-8226 leukemia is 97.5%; in the assay with OVCAR-5 ovarian it was 96.7%; in the assay with OVCAR-4 ovarian, 103%; in the assay on T-47D breast, 102%; in the assay with HCC-2998 colon, 108%.

With `CCOC(=O)Nc1cc(Cl)c([N+](=O)[O-])c(NC(=O)OCC)n1`, the growth in the assay with HOP-62 NSCLC is 126%; in the assay on NCI-H460 lung it was 109%; in the assay on A549/ATCC NSCLC, 95.2%; in the assay with 786-0 renal it was 104%; with DU-145 prostate, 107%; with MALME-3M melanoma, 99.3%. Besides, the growth with RXF 393 renal is 99.3%; in the assay with SF-295 CNS it was 101%; in the assay on UACC-257 melanoma it was 88.8%; with M14 melanoma it was 84.8%; with SNB-19 CNS it was 98.1%; in the assay on SK-MEL-2 melanoma, 74.6%. For the same molecule, the growth in the assay with UO-31 renal was 99.5%; with A498 renal, 93.1%; in the assay on HL-60(TB) leukemia, 38.2%; in the assay on RPMI-8226 leukemia it was 71.5%; in the assay with OVCAR-5 ovarian it was 104%; in the assay with OVCAR-4 ovarian, 112%. For the same molecule, the values for the growth with T-47D breast and in the assay with HCC-2998 colon were 82.1% and 103%, respectively.

Consider `CC1CC=CCC12C(=O)NC(=S)NC2=O` (stereo unspecified), for which the growth is 106% with NCI-H460 lung; 91.2% in the assay with A549/ATCC NSCLC; 107% in the assay with 786-0 renal; 122% with DU-145 prostate; 105% in the assay with MALME-3M melanoma; 106% in the assay on RXF 393 renal. In addition, the growth is 99% with SF-295 CNS; 114% in the assay on UACC-257 melanoma; 114% in the assay with M14 melanoma; 109% in the assay on SNB-19 CNS; 131% with SK-MEL-2 melanoma; 92.9% with UO-31 renal. The growth is 72.9% in the assay with A498 renal; 136% with HL-60(TB) leukemia; 103% in the assay with OVCAR-5 ovarian; 105% with OVCAR-4 ovarian; 98.2% in the assay on T-47D breast; 116% in the assay on HCC-2998 colon.

On to `CC(=O)[O][Hg][CH2]C1(C)COC(C)([CH2][Hg][O]C(C)=O)CO1` (stereo unspecified), for which the growth is 120% with HOP-62 NSCLC; 78.1% with NCI-H460 lung; 79% in the assay with 786-0 renal; 69.2% with SF-295 CNS; 93.6% with UACC-257 melanoma; 39% with M14 melanoma. Besides, the growth in the assay with SNB-19 CNS was 71.1%; in the assay on SK-MEL-2 melanoma, 63.2%; with UO-31 renal, -39.3% (active); with A498 renal it was 75.8%; with HL-60(TB) leukemia it was 74.4%; in the assay on RPMI-8226 leukemia, 26%. Moreover, the growth in the assay with OVCAR-5 ovarian is 114%; in the assay on OVCAR-4 ovarian it was 123%; in the assay on T-47D breast, 4.43% (active); with HCC-2998 colon, 4.37% (active).

In the case of `N#Cc1ncc(/N=C/c2ccc(N(CCCl)CCCl)cc2)s1`, the growth with HOP-62 NSCLC was 96.1%; in the assay on NCI-H460 lung, 22.7%; in the assay on A549/ATCC NSCLC, 86%; in the assay on 786-0 renal, 29%; with DU-145 prostate, 49.2%; in the assay on RXF 393 renal, 84.7%. The growth in the assay with SF-295 CNS was 58.4%; with UACC-257 melanoma it was 82.4%; with M14 melanoma, 86.8%; in the assay with SNB-19 CNS, 89%; in the assay on SK-MEL-2 melanoma, 57%; in the assay with UO-31 renal, 34.8%. Also, the growth with A498 renal was 88.2%; with HL-60(TB) leukemia, 39.3%; in the assay with OVCAR-5 ovarian it was 100%; in the assay with OVCAR-4 ovarian, 81.9%; with T-47D breast, 64.2%; with HCC-2998 colon it was 96.8%.

In the case of `COc1cc[c]([Hg][Cl])cc1`, the growth was 82.6% in the assay on HOP-62 NSCLC; 43.9% in the assay on NCI-H460 lung; 94.8% in the assay on A549/ATCC NSCLC; 56% in the assay with 786-0 renal; 47.3% in the assay on MALME-3M melanoma; -42.2% (active) in the assay with RXF 393 renal. In addition, the growth with SF-295 CNS was 93.3%; in the assay on UACC-257 melanoma, 65.5%; in the assay on M14 melanoma it was 17%; with SNB-19 CNS, 28.6%; with SK-MEL-2 melanoma, 39.9%; with UO-31 renal, 96.6%. The growth with A498 renal was 84.8%; in the assay with HL-60(TB) leukemia, -22.4% (active); in the assay on RPMI-8226 leukemia, 41.5%; with OVCAR-5 ovarian, 105%; with OVCAR-4 ovarian it was 65.1%; in the assay on T-47D breast, -3.04% (active). Further, the growth in the assay on HCC-2998 colon is 88.7%.

`NC(=O)C(Br)CBr` (stereo unspecified): the growth is -40.8% (active) in the assay on HOP-62 NSCLC; 4.13% (active) in the assay on NCI-H460 lung; 4.34% (active) with A549/ATCC NSCLC; -28.2% (active) with DU-145 prostate; 81.1% with SF-295 CNS; -83.5% (active) in the assay on UACC-257 melanoma. In addition, the growth is -88.3% (active) in the assay with M14 melanoma; 80.1% in the assay with SNB-19 CNS; -85.3% (active) with SK-MEL-2 melanoma; -51.8% (active) with UO-31 renal; 103% in the assay with A498 renal; -23.2% (active) in the assay on HL-60(TB) leukemia. Besides, the growth with RPMI-8226 leukemia is -39.3% (active); with OVCAR-5 ovarian, 10.9%; in the assay on OVCAR-4 ovarian it was -100% (active); with T-47D breast, 1.22% (active); in the assay with HCC-2998 colon, 38.4%.
